Laboratory results taken from the supplement of paper PMC6089552.
The whole screen tested about 3,200 compounds, of which about 300 (9.4%) showed activity. The entries come from a sample that favours actives as a whole.

Test system: A673/TR/shEF
Assay: cell viability (LOESS-normalised, relative to median of negative controls) (log2 ratio); higher = more viable cells (less compound effect), active = hit call of the paper (over 3 MAD below the median)
Conditions: treatment time: 72 h
Outline: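 A673/TR/shEF Ewing sarcoma cells were plated at 1,500 per well in 384-well plates and cultured with or without doxycycline, added 24 h before compounds, to induce EWS-FLI1 shRNA knockdown. Library compounds at two or more concentrations, alongside DMSO controls, were applied for three days. Cell viability was measured by CellTiter-Glo luminescence on an Envision reader. Readings were LOESS-corrected per plate, divided by the median of negative controls and log2-transformed, and hits were wells lying at least three median absolute deviations from the median of all screened wells.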

[1] = 0.25 µM, library screen: screen1, EWS-FLI1 expression: high (no doxycycline)
[2] = 0.25 µM, library screen: screen1, EWS-FLI1 expression: low (doxycycline-induced shRNA knockdown)
[3] = 0.25 µM, library screen: screen2, EWS-FLI1 expression: high (no doxycycline)
[4] = 0.25 µM, library screen: screen2, EWS-FLI1 expression: low (doxycycline-induced shRNA knockdown)
[5] = 2.5 µM, library screen: screen1, EWS-FLI1 expression: high (no doxycycline)
[6] = 2.5 µM, library screen: screen1, EWS-FLI1 expression: low (doxycycline-induced shRNA knockdown)
[7] = 2.5 µM, library screen: screen2, EWS-FLI1 expression: high (no doxycycline)
[8] = 2.5 µM, library screen: screen2, EWS-FLI1 expression: low (doxycycline-induced shRNA knockdown)
[9] = 0.025 µM, library screen: screen1, EWS-FLI1 expression: high (no doxycycline)
[10] = 0.025 µM, library screen: screen1, EWS-FLI1 expression: low (doxycycline-induced shRNA knockdown)
[11] = 25 µM, library screen: screen1, EWS-FLI1 expression: high (no doxycycline)
[12] = 25 µM, library screen: screen1, EWS-FLI1 expression: low (doxycycline-induced shRNA knockdown)

Measured: cell viability (log2)

CN1[C@@H]2CC[C@@H]1CC(OC(c1ccccc1)c1ccccc1)C2 (stereo not given in full)
inactive: [1] 0.132 | [2] 0.107 | [3] 0.135 | [4] 0.0858 | [5] 0.0835 | [6] 0.0797 | [7] 0.114 | [8] 0.0926

O=C(Nc1ccccc1)Nc1ccccc1
inactive: [1] -0.0389 | [2] 0.0106 | [5] 0.0741 | [6] -0.00546

O=C(Cc1ccccc1)NO
inactive: [1] 0.111 | [2] 0.0668 | [5] 0.126 | [6] 0.0445

O=C(CCCCCCC(=O)Nc1ccccc1)NO
inactive: 0.103 µM, library screen: screen3, EWS-FLI1 expression: high (no doxycycline) 0.0138 | 0.103 µM, library screen: screen3, EWS-FLI1 expression: low (doxycycline-induced shRNA knockdown) 0.0808 | [3] 0.16 | [4] 0.101 | 0.308 µM, library screen: screen3, EWS-FLI1 expression: high (no doxycycline) 0.0409 | 0.308 µM, library screen: screen3, EWS-FLI1 expression: low (doxycycline-induced shRNA knockdown) 0.115 | 0.926 µM, library screen: screen3, EWS-FLI1 expression: high (no doxycycline) 0.0465 | 0.926 µM, library screen: screen3, EWS-FLI1 expression: low (doxycycline-induced shRNA knockdown) 0.156 | [7] 0.0836 | [8] 0.0743 | 2.8 µM, library screen: screen3, EWS-FLI1 expression: high (no doxycycline) -0.083 | 2.8 µM, library screen: screen3, EWS-FLI1 expression: low (doxycycline-induced shRNA knockdown) -0.944
active: 8.3 µM, library screen: screen3, EWS-FLI1 expression: high (no doxycycline) -1.12 | 8.3 µM, library screen: screen3, EWS-FLI1 expression: low (doxycycline-induced shRNA knockdown) -0.391 | 25 µM, library screen: screen3, EWS-FLI1 expression: high (no doxycycline) -2.67 | 25 µM, library screen: screen3, EWS-FLI1 expression: low (doxycycline-induced shRNA knockdown) -1.56

Cc1c2oc3c(C)ccc(C(=O)NC4C(=O)NC(C(C)C)C(=O)N5CCCC5C(=O)N(C)CC(=O)N(C)C(C(C)C)C(=O)OC4C)c3nc-2c(C(=O)NC2C(=O)NC(C(C)C)C(=O)N3CCCC3C(=O)N(C)CC(=O)N(C)C(C(C)C)C(=O)OC2C)c(N)c1=O (stereo not given)
active: [1] -4.25 | [2] -4.25 | [5] -4.23 | [6] -4.26

COc1ccc(OC)c(CN2CCN(Cc3ccc([N+](=O)[O-])cc3)CC2)c1
inactive: [1] 0.0199 | [2] 0.014 | [5] -0.0107 | [6] 0.0533

O=C(O)c1cc2cc(Cl)ccc2[nH]1
inactive: [1] 0.0631 | [2] -0.00653 | [5] 0.106 | [6] 0.0362

O=C(O)c1cc2cc(F)ccc2[nH]1
active: [3] -0.173
inactive: [1] 0.0776 | [2] -0.00933 | [4] 0.0925 | [5] 0.156 | [6] 0.00267 | [7] 0.154 | [8] 0.0908

O=C(O)c1cc2ccccc2[nH]1
inactive: [1] 0.123 | [2] 0.0929 | [5] 0.0969 | [6] 0.132

Cn1cnnc1SCC(=O)N1c2ccccc2CCc2ccccc21
inactive: [1] 0.0935 | [2] 0.0627 | [5] 0.0921 | [6] 0.0613

N#C/C(=C\c1ccc(O)c(O)c1)C(=O)NCCc1ccccc1
inactive: [3] 0.142 | [4] 0.0983 | [7] 0.163 | [8] 0.0697

C[C@@H](NC(=O)/C(C#N)=C/c1ccc(O)c(O)c1)c1ccccc1
inactive: [3] 0.139 | [4] -0.0177 | [7] 0.152 | [8] 0.00798

N#C/C(=C\c1ccc(O)c(O)c1)C(=O)Nc1ccccc1
active: [5] -0.16 | [11] -0.692
inactive: [9] 0.188 | [10] -0.0571 | [1] 0.155 | [2] 0.0428 | [3] 0.0861 | [4] 0.0194 | [6] 0.0541 | [7] 0.105 | [8] 0.00853 | [12] 0.0298

N#C/C(=C\c1ccc(O)c(O)c1)C(=O)NCCCc1ccccc1
inactive: [3] 0.175 | [4] 0.0501 | [7] 0.049 | [8] 0.115

C[C@H](NC(=O)/C(C#N)=C/c1ccc(O)c(O)c1)c1ccccc1
inactive: [3] 0.133 | [4] 0.0775 | [7] 0.118 | [8] 0.0876

O=C(O)Cc1ccc(O)c(O)c1
inactive: [3] 0.133 | [4] -0.00472 | [7] 0.0419 | [8] 0.108

CC(C)c1cc(/C=C(\C#N)C(=O)NCCCc2ccccc2)cc(C(C)C)c1O
inactive: [9] 0.249 | [10] 0.00192 | [1] 0.255 | [2] -0.0227 | [6] 0.113 | [12] 0.147
active: [5] -0.147 | [11] -0.351

N#C/C(=C\c1ccc(O)c(O)c1)C(=O)NCc1ccccc1
inactive: [9] 0.245 | [10] 0.0652 | [1] 0.23 | [2] 0.104 | [3] 0.0885 | [4] 0.0797 | [7] 0.253 | [8] 0.0805 | [12] -0.0381
active: [5] -0.573 | [6] -0.157 | [11] -0.423

O=C(O)c1cc([N+](=O)[O-])ccc1NCCCc1ccccc1
inactive: [1] 0.00351 | [2] 0.0513 | [3] 0.0917 | [4] 0.092 | [5] -0.0108 | [6] 0.0086 | [7] 0.0503 | [8] 0.0316
